Measured values: the supplement of paper PMC11219838
A number with no mark means an inactive call.

Key:
Details in all cases: 60 µM; 5 days; temperature: 20 °C
Meloidogyne hapla J2 = assay: proportion of mobile M. hapla J2 relative to DMSO control (fraction of DMSO control); higher = more viable, less nematicidal, active = 0.7 or less
Method in brief: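 Two biological replicates were run and averaged, each on 96-well plates in which about 25 M. hapla J2 sat in distilled water per well. Compound was pinned in to give 60 µM final and 0.6% v/v DMSO, and the sealed plates were shaken at 200 rpm and 20 °C for 5 days before 2 µL 1 M NaOH was added. Mobility was scored microscopically and divided by the mean from the plate's DMSO-only wells, of which there were eight.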

[1] = system: Caenorhabditis elegans dauer (daf-2(e1370)); assay: proportion of mobile C. elegans dauer larvae relative to DMSO control (fraction of DMSO control); higher = more viable, less nematicidal, active = 0.63 or less; extreme values may be limits of the assay
Method in brief: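 Compound was added by pinning to 60 µM final, giving 0.6% v/v DMSO, in 96-well plates containing about 20 C. elegans dauers per well in liquid NGM. These dauers came from synchronized larvae held on MYOB plates with E. coli OP50 for 48 h at 25 °C. Plates were sealed and shaken at 200 rpm at 20 °C for 5 days. Under a dissection microscope, the proportion of mobile worms was scored relative to DMSO wells, and two biological replicates were averaged.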

Ditylenchus dipsaci = assay: proportion of mobile D. dipsaci (mixed stage) relative to DMSO control (fraction of DMSO control); higher = more viable, less nematicidal, active = 0.86 or less; extreme values may be limits of the assay
Method in brief: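 The worms, D. dipsaci raised on pea plants in Gamborg B-5 agar, were recovered through a filter funnel into water. Each well of a 96-well plate then held about 20 of them in distilled water plus pinned compound at 60 µM final (0.6% v/v DMSO), and the sealed plates were shaken at 200 rpm at 20 °C for 5 days. Following addition of 2 µL 1 M NaOH, mobile worms were counted by microscopy, and mobility was expressed against DMSO controls as the average of two biological replicates.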

Row | Structure (SMILES) | proportion of mobile M. hapla J2 (Meloidogyne hapla J2) | proportion of mobile C. elegans dauer larvae [1] | proportion of mobile D. dipsaci (Ditylenchus dipsaci)
1 | COc1ccccc1-c1nnc(SCC(=O)Nc2ccc(C)cc2)o1 | 1.03 | 1 | 0.885
2 | Cc1cccc(-c2noc(-c3ccc(F)cc3)n2)c1 | 0.642 (active) | 1 | 1
3 | COc1ccc(-c2nnc(SCC(=O)N(C)c3ccccc3)o2)cc1 | 1.05 | 1 | 1
4 | Cc1cccc(OCc2nc(-c3ccncc3)no2)c1C | 0.937 | 1 | 1
5 | Cc1ccc(-c2noc(COc3cccc(C)c3)n2)cc1 | 0.972 | 1 | 1
6 | Cc1ccc(-c2nc(-c3ccccc3Cl)no2)c(Cl)c1 | 0.942 | 1 | 1
7 | CCCc1ccc(-c2nc(-c3ccc(F)cc3)no2)cc1 | 1.01 | 0.714 | 1
8 | COc1ccccc1-c1nnc(SCC(=O)Nc2ccc(Br)cn2)o1 | 0.908 | 1 | 1
9 | COc1ccc(C)cc1NC(=O)CSc1nnc(-c2ccc(Br)cc2)o1 | 0.938 | 1 | 1
10 | Cc1ccc(-c2noc(COc3ccc(Br)cc3)n2)cc1 | 1 | 1 | 1
11 | O=C(CSc1nnc(-c2cc3ccccc3o2)o1)NC1CC1 | 0.928 | 1 | 1
12 | Cc1ccc(-c2noc(-c3cccc(C)c3)n2)cc1 | 0.947 | 0.557 (active) | 1
13 | CN(C)C(=O)c1ccccc1-c1nc(-c2ccc(Cl)cc2)no1 | 0.963 | 1 | 1
14 | Cc1ccc(-c2nc(-c3ccncc3)no2)cc1Cl | 0.852 | 1 | 1
15 | Brc1ccc(-c2noc(-c3ccco3)n2)o1 | 0.801 | 0.391 (active) | 1
16 | CC(Sc1nnc(-c2ccco2)o1)C(=O)NC(c1ccccc1)c1ccccc1 (stereo not drawn) | 1.05 | 1 | 1
17 | COc1ccc(Cl)cc1-c1noc(COc2ccccc2)n1 | 0.953 | 1 | 1

Row | Structure (SMILES) | proportion of mobile M. hapla J2 (Meloidogyne hapla J2) | proportion of mobile C. elegans dauer larvae [1] | proportion of mobile D. dipsaci (Ditylenchus dipsaci)
18 | CCOc1ccccc1-c1nnc(SCc2ccc(C(=O)OC)o2)o1 | 0.904 | – | 1
19 | Cc1ccccc1-c1noc(COc2ccc(Cl)cc2Cl)n1 | 1.02 | – | 1
20 | Cc1ccc(C)c(-c2nc(-c3cccnc3)no2)c1 | 1.06 | – | 1
21 | Cc1ccccc1OCc1nc(-c2ccc3c(c2)OCO3)no1 | 0.878 | 1 | 1
22 | CC(=O)Nc1cccc(-c2nnc(SCc3ccc(F)cc3)o2)c1 | 0.959 | – | 1
23 | CCCCCSc1nnc(-c2ccc(Cl)cc2Cl)o1 | 0.96 | – | 1
24 | Cc1ccc(-c2nc(-c3ccccc3Br)no2)cc1 | 0.962 | 1 | 1
25 | CCOc1cc(-c2nc(-c3ccccc3C)no2)cc(OCC)c1OCC | 0.821 | – | 1
26 | COc1cccc(-c2nc(-c3ccc(F)cc3)no2)c1 | 0.862 | – | 1
27 | Cc1cccc(-c2noc(COc3ccc(C)cc3C)n2)c1 | 1.09 | – | 1
28 | Cc1cccc(-c2noc(COc3cc(C)ccc3C)n2)c1 | 1.04 | – | 1
29 | CCc1ccc(OCc2nc(-c3cccnc3)no2)cc1 | 1.04 | 0.436 (active) | 1
30 | Clc1ccc(-c2nc(-c3ccncc3)no2)cc1Cl | 0.987 | – | 1
31 | O=C(CSc1nnc(-c2ccccc2)o1)Nc1ccc(Br)cc1F | 0.992 | – | 1
32 | COc1ccc(C(=O)Nc2ccc(-c3nnc(SCc4ccccc4)o3)cc2)cc1 | 1.07 | – | 1
33 | Cc1cc(C)nc(SCc2nc(-c3ccccc3)no2)n1 | 1.05 | – | 1
34 | CC(C)Oc1cccc(-c2nc(-c3ccccn3)no2)c1 | 1.01 | – | 1
